From PMC5540273 (PLoS ONE, 2017)

These molecules were tested on T1, LZK. Settings: concentration: 1 μM, replicates: in singlicate; n = 1.
T1 construct: gene MAP3K13
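Also: KINOMEscan kinase panel screen.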

| Compound | %Inh [%] |
| --- | --- |
| CNc1nccc(-c2c(-c3ccc(F)cc3)ncn2C2CCN(C)CC2)n1 [SB-222903] | 0 |
| CCn1c(-c2ccncc2)nc2cnccc21 [SB-735216] | 59 |
| Clc1cc(Nc2ncnc3cc[nH]c23)ccc1OCc1ccccn1 | 0 |
| CN1CCC(n2cnc(-c3ccc(F)cc3)c2-c2ccnc(NC3CCNCC3)n2)CC1 [SB-229482] | 0 |
| Fc1ccc(-c2ncn(CCCNCc3ccccc3)c2-c2ccncc2)cc1 | 12 |
| Cc1ccc(NC(=O)c2cccc(C#N)c2)cc1-c1ccc(C(=O)Nc2ccncc2)cc1 [GSK1398463] | 0 |
| O=C(c1ccc(-c2cc(-c3c[nH]nc3-c3ccccn3)ccn2)cc1)N1CCCC1 [GW792479] | 0 |
| Cl.c1ccc(Cn2ccc3cc(Nc4ncnc5ccccc45)ccc32)cc1 [GW275568] | 35 |
| CS(=O)(=O)CCNCc1ccc(-c2ccc3ncnc(Nc4ccc(OCc5ccccc5)c(Cl)c4)c3c2)o1.Cl [GW574783] | 26 |
| CCC(CC)(CC)n1cnc2c(N)ncnc21 [SKF-97620] | 36 |
| CC(C)(C)OC(=O)NC1CCCN(c2cc(-c3ccc4c(N)n[nH]c4c3)nc(N)n2)C1 (stereo not drawn) [GSK2286096] | 0 |
| O=C(Nc1ccccc1F)NC1CCN(c2ccnc(Nc3ccc(F)cc3)n2)C1 (stereo not drawn) [GSK1379722] | 23 |
| Cl.c1ccc(Cn2ncc3cc(Nc4ncnc5ccccc45)ccc32)cc1 [GW273749] | 0 |
| CC(=O)Nc1n[nH]c2ncc(-c3ccccc3)cc12 [SB-548492] | 0 |
| Cc1cc(N2CCC(NS(=O)(=O)c3ccc(F)cc3)CC2)nc(Nc2cccc(C#N)c2)n1.O=C(O)C(F)(F)F [GSK1653537] | 0 |
| N#Cc1ccc(Oc2ccc(Nc3ncnc4cc[nH]c34)cc2Cl)cc1 | 0 |
| CCc1nc(-c2cccc(N(C)S(=O)(=O)c3ccccc3)c2)c(-c2ccnc(Nc3ccc(N4CCN(C(C)=O)CC4)nc3)n2)s1 [GSK1645895] | 0 |
| CNc1nccc(-c2c(-c3ccc(F)cc3)ncn2CCCN2CCOCC2)n1 [SB-222516] | 0 |

| Compound | %Inh [%] |
| --- | --- |
| Cc1ccc(C)c(NC(=O)NCCNc2ccnc(Nc3ccc(F)cc3)n2)c1 [GSK1379878] | 0 |
| Cc1cccc(-c2nc(Nc3ccc4[nH]nnc4c3)c3ccccc3n2)n1 [GW867587] | 0 |
| COc1ccc(Nc2nccc(N3CCC(NC(=O)c4cccc(NC(C)=O)c4)C3)n2)cc1 (stereo not drawn) [GSK1379732] | 46 |
| CSc1ccc(NC2=C(c3ccccc3Cl)C(=O)NC2=O)cc1 [SB-342411] | 0 |
| C[C@@H]1CCN(C(=O)CO)C[C@@H]1N(C)c1ncnc2[nH]ccc12 | 10 |
| CSc1nn2c(=O)cc(N3CCOCC3)nc2n1Cc1cccc(Cl)c1Cl [GSK2347225] | 0 |
| COc1ccc(-c2oc3ncnc(N)c3c2-c2ccc(OC)cc2)cc1 [SB-589132] | 51 |
| COc1ccc(NC(=O)c2ccc(-c3cc(-c4nnc(C)o4)ccc3C)cc2)cc1 [GW595885] | 12 |
| COC(=O)c1c(-c2ccccc2)c2cc(Cl)ccc2c(=O)n1Cc1ccc(S(C)(=O)=O)cc1 | 0 |
| CS(=O)(=O)CCNCc1nc(-c2ccc3ncnc(Nc4ccc(OCc5cccc(F)c5)c(Cl)c4)c3c2)cs1.Cl [GW583340] | 0 |
| Cc1ccc(O)cc1Nc1cc(C(F)(F)F)nc2ccc(-c3ccncc3)cc12 [GW630823] | 0 |
| Nc1nc(-c2ccc3c(N)n[nH]c3c2)cc(N2CCC[C@@H](C(=O)Nc3ccccc3)C2)n1.O=C(O)C(F)(F)F.O=C(O)C(F)(F)F [GSK2288359] | 0 |
| CN1c2ccc(-c3ccc(C(=O)NCCO)cc3)cc2-c2[nH]ncc2S1(=O)=O | 0 |
| Oc1ccc2ncnc(Nc3ccc(OCc4ccccc4)cc3)c2c1 [GI262866] | 0 |
| Nc1nc(-c2ccccn2)c(-c2ccnc3ccccc23)s1 [GW548057] | 51 |
| FC(F)(F)c1ccc(-c2cc(-c3c[nH]nc3-c3ccccn3)ccn2)cc1 [GW599550] | 29 |
| Cn1cc(-c2ccc3c(c2)CCN3C(=O)Cc2cccc(C(F)(F)F)c2)c2c(N)ncnc21 [GSK2606414] | 0 |
| NC(=O)c1sc(-n2cnc3ccccc32)cc1OCc1ccccc1F [GSK1024306] | 27 |

What follows are molecules tested on MAK. Settings: concentration: 1 μM, replicates: in singlicate; n = 1.

| Compound | %Inh [%] |
| --- | --- |
| CNc1nccc(-c2c(-c3ccc(F)cc3)ncn2C2CCN(C)CC2)n1 [SB-222903] | 0 |
| CCn1c(-c2ccncc2)nc2cnccc21 [SB-735216] | 12 |
| Clc1cc(Nc2ncnc3cc[nH]c23)ccc1OCc1ccccn1 | 42 |
| CN1CCC(n2cnc(-c3ccc(F)cc3)c2-c2ccnc(NC3CCNCC3)n2)CC1 [SB-229482] | 29 |
| Fc1ccc(-c2ncn(CCCNCc3ccccc3)c2-c2ccncc2)cc1 | 5 |
| Cc1ccc(NC(=O)c2cccc(C#N)c2)cc1-c1ccc(C(=O)Nc2ccncc2)cc1 [GSK1398463] | 36 |
| O=C(c1ccc(-c2cc(-c3c[nH]nc3-c3ccccn3)ccn2)cc1)N1CCCC1 [GW792479] | 0 |
| Cl.c1ccc(Cn2ccc3cc(Nc4ncnc5ccccc45)ccc32)cc1 [GW275568] | 25 |
| CS(=O)(=O)CCNCc1ccc(-c2ccc3ncnc(Nc4ccc(OCc5ccccc5)c(Cl)c4)c3c2)o1.Cl [GW574783] | 12 |
| CCC(CC)(CC)n1cnc2c(N)ncnc21 [SKF-97620] | 12 |
| CC(C)(C)OC(=O)NC1CCCN(c2cc(-c3ccc4c(N)n[nH]c4c3)nc(N)n2)C1 (stereo not drawn) [GSK2286096] | 17 |
| O=C(Nc1ccccc1F)NC1CCN(c2ccnc(Nc3ccc(F)cc3)n2)C1 (stereo not drawn) [GSK1379722] | 12 |
| Cl.c1ccc(Cn2ncc3cc(Nc4ncnc5ccccc45)ccc32)cc1 [GW273749] | 33 |
| CC(=O)Nc1n[nH]c2ncc(-c3ccccc3)cc12 [SB-548492] | 51 |
| Cc1cc(N2CCC(NS(=O)(=O)c3ccc(F)cc3)CC2)nc(Nc2cccc(C#N)c2)n1.O=C(O)C(F)(F)F [GSK1653537] | 17 |
| N#Cc1ccc(Oc2ccc(Nc3ncnc4cc[nH]c34)cc2Cl)cc1 | 13 |
| CCc1nc(-c2cccc(N(C)S(=O)(=O)c3ccccc3)c2)c(-c2ccnc(Nc3ccc(N4CCN(C(C)=O)CC4)nc3)n2)s1 [GSK1645895] | 22 |
| CNc1nccc(-c2c(-c3ccc(F)cc3)ncn2CCCN2CCOCC2)n1 [SB-222516] | 0 |

| Compound | %Inh [%] |
| --- | --- |
| Cc1ccc(C)c(NC(=O)NCCNc2ccnc(Nc3ccc(F)cc3)n2)c1 [GSK1379878] | 22 |
| Cc1cccc(-c2nc(Nc3ccc4[nH]nnc4c3)c3ccccc3n2)n1 [GW867587] | 0 |
| COc1ccc(Nc2nccc(N3CCC(NC(=O)c4cccc(NC(C)=O)c4)C3)n2)cc1 (stereo not drawn) [GSK1379732] | 14 |
| CSc1ccc(NC2=C(c3ccccc3Cl)C(=O)NC2=O)cc1 [SB-342411] | 0 |
| C[C@@H]1CCN(C(=O)CO)C[C@@H]1N(C)c1ncnc2[nH]ccc12 | 0 |
| CSc1nn2c(=O)cc(N3CCOCC3)nc2n1Cc1cccc(Cl)c1Cl [GSK2347225] | 24 |
| COc1ccc(-c2oc3ncnc(N)c3c2-c2ccc(OC)cc2)cc1 [SB-589132] | 11 |
| COc1ccc(NC(=O)c2ccc(-c3cc(-c4nnc(C)o4)ccc3C)cc2)cc1 [GW595885] | 47 |
| COC(=O)c1c(-c2ccccc2)c2cc(Cl)ccc2c(=O)n1Cc1ccc(S(C)(=O)=O)cc1 | 5 |
| CS(=O)(=O)CCNCc1nc(-c2ccc3ncnc(Nc4ccc(OCc5cccc(F)c5)c(Cl)c4)c3c2)cs1.Cl [GW583340] | 23 |
| Cc1ccc(O)cc1Nc1cc(C(F)(F)F)nc2ccc(-c3ccncc3)cc12 [GW630823] | 7 |
| Nc1nc(-c2ccc3c(N)n[nH]c3c2)cc(N2CCC[C@@H](C(=O)Nc3ccccc3)C2)n1.O=C(O)C(F)(F)F.O=C(O)C(F)(F)F [GSK2288359] | 29 |
| CN1c2ccc(-c3ccc(C(=O)NCCO)cc3)cc2-c2[nH]ncc2S1(=O)=O | 0 |
| Oc1ccc2ncnc(Nc3ccc(OCc4ccccc4)cc3)c2c1 [GI262866] | 13 |
| Nc1nc(-c2ccccn2)c(-c2ccnc3ccccc23)s1 [GW548057] | 12 |
| FC(F)(F)c1ccc(-c2cc(-c3c[nH]nc3-c3ccccn3)ccn2)cc1 [GW599550] | 11 |
| Cn1cc(-c2ccc3c(c2)CCN3C(=O)Cc2cccc(C(F)(F)F)c2)c2c(N)ncnc21 [GSK2606414] | 0 |
| NC(=O)c1sc(-n2cnc3ccccc32)cc1OCc1ccccc1F [GSK1024306] | 13 |
